Source: PubChem BioAssay (NCI)
Compounds without any hit were thinned out: in the full panel of roughly 83,000, 20% have a hit.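 For each line, cells grew in 96-well plates with the test compound present at a single concentration for 48 hours.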 Unmarked numbers belong to inactive results. Active and inactive are the calls of the source. Rule for the calls: active = growth percent below 10; inactive = the rest.

Experiments:
Assay in all cases: NCI-60 one-dose screen, 48 h (100 = growth as untreated, 0 = no growth, -100 = all killed)
HT29 colon = details: 10 µM unless noted
SNB-75 CNS = details: 10 µM unless noted
SNB-19 CNS = details: 10 µM unless noted
U251 CNS = details: 10 µM unless noted
PC-3 prostate = details: 10 µM unless noted
SK-MEL-5 melanoma = details: 10 µM unless noted
UACC-62 melanoma = details: 10 µM unless noted
LOX IMVI melanoma = details: 10 µM unless noted
SK-MEL-2 melanoma = details: 10 µM unless noted
SN12C renal = details: 10 µM unless noted
UO-31 renal = details: 10 µM unless noted
TK-10 renal = details: 10 µM unless noted
ACHN renal = details: 10 µM unless noted
CAKI-1 renal = details: 10 µM unless noted
A498 renal = details: 10 µM unless noted
CCRF-CEM leukemia = details: 10 µM unless noted
MOLT-4 leukemia = details: 10 µM unless noted
SR leukemia = details: 10 µM unless noted
SK-MEL-28 melanoma = details: 10 µM
EKVX NSCLC = details: 10 µM unless noted

| Compound | growth (HT29 colon) | growth (SNB-75 CNS) | growth (SNB-19 CNS) | growth (U251 CNS) | growth (PC-3 prostate) | growth (SK-MEL-5 melanoma) | growth (UACC-62 melanoma) | growth (LOX IMVI melanoma) | growth (SK-MEL-2 melanoma) | growth (SN12C renal) | growth (UO-31 renal) | growth (TK-10 renal) | growth (ACHN renal) | growth (CAKI-1 renal) | growth (A498 renal) | growth (CCRF-CEM leukemia) | growth (MOLT-4 leukemia) | growth (SR leukemia) | growth (SK-MEL-28 melanoma) | growth (EKVX NSCLC) |
| --- | --- | --- | --- | --- | --- | --- | --- | --- | --- | --- | --- | --- | --- | --- | --- | --- | --- | --- | --- | --- |
| O=S(=O)(c1ccccc1)n1cc2c(c1-c1ccccc1)CCc1sc(Nc3ccccc3)nc1-2 | 93% | 93% | 95.2% | 78.5% | 69.8% | 88.3% | 78.4% | 77.8% | 93.4% | 77.1% | 70.4% | 100% | 77.9% | 75.8% | 89.4% | 72.6% | 76% | 79.3% |  |  |
| N#C/C(=C1\SC(=O)CN1c1ccccc1)c1nc2ccccc2s1 | 108% | 88.7% | 94.3% | 91.9% | 92% | 93.3% | 91.1% | 88.3% | 86.1% | 91% | 53.2% | 135% | 93.6% | 89.9% | 82.4% | 84.4% | 84.2% | 76.4% |  |  |
| Nc1no[n+]([O-])c1-c1nnc2c(n1)-c1ccccc1C2=O | 57.1% | 95% | 84.5% | 88% | 33.6% | 19.7% | 64.3% |  | 86.9% | 15.6% | 37% | 151% | 16% | 72.4% | 91% | 35.5% | 5.49% (active) | 3.68% (active) | 81.4% | 63.8% |
| O=S1(=O)N(Cc2ccccc2)[C@@H](Cc2ccccc2)C2O[C@H]2[C@H](Cc2ccccc2)N1Cc1ccccc1 (stereo not given in full) | 46.7% | 46.3% | 44.9% | 41.5% | 42% | 28.3% | 40.8% | 19.6% | 84.1% | 47.8% | 68.1% | 71% | 41.2% | 33.8% | 65.4% | 29.5% | 35.4% | 29.6% |  | 24% |
| Fc1cccc(COc2ccc(Nc3ncnc4onc(-c5ccccc5)c34)cc2)c1 | 3.86% (active) | -34.9% (active) | 21% | 22.5% | 18.4% | 19.2% | 23.5% | 23.1% | 35.9% | 22.3% | 18.6% | 49.1% | 37.1% | 37.5% | -22.4% (active) | 20.1% | 15.4% | 26.1% |  | 32.9% |
| FC(F)(F)c1cccc(CNC2CCN(CCc3ccccc3)CC2)c1 | 46.9% | 71.2% | 91.7% | 77.4% | 25.2% | 90% | 86.4% | 56% | 91% | 85.4% | 56.3% | 79.8% | 90.7% | 60.2% | 60.4% | 13.2% | 54.3% | 29.3% |  |  |
| COc1cc(NC(=O)CCSc2nc3ccccc3c(=O)n2Cc2ccccc2)cc(OC)c1OC | 97.1% | 55.7% | 84.9% | 91.6% | 66.9% | 87.4% | 64.8% | 82% | 84.4% | 82.9% | 45.7% | 108% | 78.5% | 72.5% | 64.6% | 74.5% | 69.3% |  |  |  |
| Clc1ccc(COc2ccc(Nc3ncnc4onc(-c5ccccc5)c34)cc2)cc1 | 92.2% | 67.8% | 91.6% | 94% | 67% | 83% | 64.2% | 86.7% | 101% | 87.8% | 90.5% | 91.4% | 41.7% | 84.6% | 69.2% | 73.2% | 85.9% | 43.8% |  | 95.6% |
| COc1nccc2cc3c(=O)n4c(cc5ccccc54)c(=O)n3c12 | 112% | 89.2% | 108% | 101% | 87.8% | 96.6% | 101% | 97.1% | 94.3% | 95.7% | 53.4% | 131% | 96% | 92.5% | 108% | 96.5% | 86.3% | 87.1% |  |  |
| O=C(Nc1ccc(N2CCNCC2)cn1)c1[nH]ncc1Nc1ncnc2sc3c(c12)CCC3 | -42.3% (active) | 85.7% | 10.7% | -71.9% (active) | -30.6% (active) | 59.7% | 38.9% |  | 89.7% | 53.6% | 72.6% | 95.2% | -76.5% (active) | 54.3% | 70.2% | -7.26% (active) | 14.3% | 0.52% (active) | -40.3% (active) | 83.8% |
| Cc1cccc2c(=O)c3c(sc12)c(NCCN)nc1ccccc13 | -54.9% (active) | 15.2% | -2.48% (active) | -77.2% (active) | -42.9% (active) | -22.9% (active) | -86.6% (active) |  | -34.9% (active) | -75.8% (active) | -77.1% (active) | -73.7% (active) | -97.6% (active) | -58.4% (active) |  | -34.5% (active) | -59% (active) | -28.3% (active) | -86.1% (active) | -0.232% (active) |
| O=NN(Cc1cccnc1)C(=O)NC1CCCCC1 | 103% | 84.7% | 102% | 97.4% | 98.7% | 102% | 110% | 103% | 119% | 98.9% | 90% | 114% | 96.5% | 93.9% | 103% | 102% | 111% | 99.7% |  |  |
| O=C1Nc2ccccc2/C1=C/c1cccs1 | 110% | 103% | 83.2% | 83.2% | 92.3% | 85.9% | 85.9% | 93% | 110% | 89.9% | 62.2% | 134% |  | 90.4% | 106% | 97.2% | 102% | 121% |  | 73.2% |
| CCCCCCCCCCCCCCn1cc(C2=C(c3coc4ccc(OC)cc34)C(=O)NC2=O)c2ccccc21 | 77.1% | 80.6% | 101% | 97.9% | 109% | 107% | 95.9% |  | 104% | 100% | 83.5% | 102% | 102% | 88.8% |  | 101% | 118% | 111% | 101% | 90.9% |
| O=C(N/N=C/c1ccccc1Cl)C(=O)Nc1cccc(C(F)(F)F)c1 | 97.4% | 116% | 94.1% | 96.9% | 106% | 96.6% | 91.2% | 94.9% | 113% | 92.7% | 90.8% | 83.7% | 76% | 97.6% | 89.3% | 100% | 92.1% | 65.1% |  |  |
| COc1ccc(-n2c(C(O)c3ccccc3)nn(CN3CCOCC3)c2=S)cc1 (stereo not given) | 109% | 87.4% | 92.7% | 95.2% | 101% | 112% | 95.8% |  | 95.2% | 91% | 77.5% | 119% |  | 97% | 115% | 96.6% | 123% | 193% | 89.2% | 111% |
| COc1ccc(CCN2CCC(CN(C)Cc3cnn(-c4ccccc4)c3)CC2)cc1 | 33.5% | 59.9% | 29.4% | 9.09% (active) | 34% | 18.9% | -14.2% (active) |  | 37.3% | 23.7% | 12.7% | 45.5% | 21.3% | 15.7% | 42.9% | 0.563% (active) | 3.15% (active) | 5.6% (active) | 33.4% |  |
